Here are results for 61 molecules from PubChem BioAssay AID485346 (Sanford-Burnham Center for Chemical Genomics, 2010).

The whole screen tested about 330,000 compounds, of which about 10,000 (3%) were called active. This is one part of a sample in which actives are shown more often than they occur. A number with no mark means an inactive call.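 Rule for the calls: active = inhibition of at least 50% at 8 µM in the primary screen; inactive = the rest.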

For this test, the target named is Protein Mdm4 (Homo sapiens) + E3 ubiquitin-protein ligase Mdm2 (Homo sapiens) (UniProt O15151+Q00987). The test can be described thus: disruptors of Mdm2/MdmX RING complex – cell-based, luminescence, split luciferase, SaOS-2, uHTS, primary screen (AID 485346). The conditions noted are these: SaOS-2 split-luciferase Mdm2/MdmX complementation, at 8 µM, active compounds read high.
Protein Mdm4 (Homo sapiens) + E3 ubiquitin-protein ligase Mdm2 (Homo sapiens), sequence (O15151 whole entry, looked up): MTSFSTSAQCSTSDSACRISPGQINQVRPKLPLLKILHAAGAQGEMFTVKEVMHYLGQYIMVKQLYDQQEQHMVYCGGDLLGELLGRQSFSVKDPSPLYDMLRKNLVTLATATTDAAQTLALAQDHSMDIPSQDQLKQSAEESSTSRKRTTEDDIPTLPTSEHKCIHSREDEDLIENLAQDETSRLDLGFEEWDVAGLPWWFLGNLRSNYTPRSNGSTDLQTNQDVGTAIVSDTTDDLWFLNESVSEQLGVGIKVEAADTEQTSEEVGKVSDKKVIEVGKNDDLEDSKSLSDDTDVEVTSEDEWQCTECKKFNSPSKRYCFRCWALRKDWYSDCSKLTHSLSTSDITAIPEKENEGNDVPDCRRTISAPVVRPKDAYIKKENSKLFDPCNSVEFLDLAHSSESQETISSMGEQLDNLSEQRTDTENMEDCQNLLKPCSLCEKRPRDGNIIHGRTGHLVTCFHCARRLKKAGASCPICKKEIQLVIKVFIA
Protein Mdm4 (Homo sapiens) + E3 ubiquitin-protein ligase Mdm2 (Homo sapiens), sequence (Q00987 whole entry, looked up): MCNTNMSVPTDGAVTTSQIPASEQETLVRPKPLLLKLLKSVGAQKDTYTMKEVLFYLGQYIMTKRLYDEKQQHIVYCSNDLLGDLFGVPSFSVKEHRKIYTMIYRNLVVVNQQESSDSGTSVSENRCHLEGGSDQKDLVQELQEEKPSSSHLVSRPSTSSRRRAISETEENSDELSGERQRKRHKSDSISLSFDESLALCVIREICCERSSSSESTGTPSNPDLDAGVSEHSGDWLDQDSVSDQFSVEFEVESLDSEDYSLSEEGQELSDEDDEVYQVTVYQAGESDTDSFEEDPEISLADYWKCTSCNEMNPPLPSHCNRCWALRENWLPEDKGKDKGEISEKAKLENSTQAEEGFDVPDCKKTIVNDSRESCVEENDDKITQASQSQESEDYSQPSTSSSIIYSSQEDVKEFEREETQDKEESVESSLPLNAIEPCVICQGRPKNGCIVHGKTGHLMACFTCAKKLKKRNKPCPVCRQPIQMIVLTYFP
The inhibition is the change of the read-out against control, counted positive when it falls. As for `CC1(C)CC(=O)C=C(c2cccc3c2Oc2ccccc2S3)C1`, the inhibition was 2.33%.
As for `Oc1ccc(N=Nc2nccs2)c(O)c1`, the inhibition was 53.8% (active).
With `COc1ccc(/C=C(/CC(=O)Nc2ccc(C)cc2)c2nc3ccccc3s2)cc1` the figure was -25.3%; with `CC(=O)Nc1ccc(S(=O)(=O)Nc2nc3n(n2)C(c2ccccc2)CC(=O)N3)cc1` (stereo unspecified), 12.5%.
Under `Cc1ccccc1C(=O)N1CCN(c2ccc(NC(=O)c3cccs3)cc2)CC1` stands 53.9% (active); under `CCOC(=O)N1CCN(C(=O)CSc2nc(=O)n3cccc(C)c3n2)CC1`, -0.597%; under `CN(C)c1ccc(C=NCCc2ccc(S(N)(=O)=O)cc2)cc1`, 5.89%.
Under `O=C(NCc1ccccc1)C1=C[C@H](C2CC2)C[C@H](OCc2ccc(CO)cc2)O1` stands -19%; under `Cc1cc(C)n(-c2ccc(NC(=O)C3CCCCN3C(=O)c3cccs3)cc2)n1` (stereo unspecified), 12%.
Regarding `CC1(C(=O)N/N=C/c2cc3c(cc2Br)OCO3)CC1(Br)Br` (stereo unspecified), the inhibition was 31.2%.
With `Cc1cc([N+](=O)[O-])c(-c2ccc(/C=N/n3cnnc3)o2)cc1Cl` the figure was 26.5%.
As to `O=C(Nc1ccncc1)Nc1ccc(F)cc1`, the inhibition was 14%.
Take `Cc1ccc(C)c(CN2CCC(CNC(=O)Nc3ccc(C)c(F)c3)CC2)c1`: the inhibition was 42.6%.
Under `O=C(CN1CCN(c2ccc(F)cc2)CC1)Nc1ccccc1` stands 0.1%; under `Cc1cccc(N2CCN(C(=O)c3cc4c(=O)[nH]c5ccccc5c4n3C)CC2)c1C`, 40.5%.
With `Cc1cccc(C(=O)N2CCCC(Nc3ccc(C(C)C)cc3)C2)n1` (stereo unspecified), the inhibition was -5.26%.
With `CCOC(=O)Nc1ccc2c(c1)N(C(=O)CCN1CCN(CCO)CC1)c1ccccc1CC2` the figure was -8.36%; with `Cc1ccc(C)c(NS(=O)(=O)c2c(C)[nH]c(C)c2C(=O)N2CCCCC2)c1`, -0.656%.
Under `S=C1SCN(CCN2CCOCC2)CN1Cc1ccccc1` stands 19%; under `N#Cc1ccc(Oc2ccc(C(F)(F)F)cc2NC(=O)c2ccc(F)cc2)cc1`, 9.08%.
With `Cc1cccn2c(=O)c3cc(C(=O)NCC4CCCO4)c(=N)n(Cc4ccc(F)cc4)c3nc12` (stereo unspecified) the figure was 19.6%; with `COC(=O)C1=CN(C)C=C(C(=O)OC)C1c1ccc(Cl)cc1Cl`, 67.5% (active); with `Cc1ccc(NC(=O)c2cc3ccccc3o2)cc1`, -218%.
For the molecule `COc1ccccc1C(=O)NC(=S)Nc1ccccc1N1CCCCC1`, the inhibition is 30%.
With `CCCn1nc(C(=O)Nc2ccc3nc(C)sc3c2)c2ccccc2c1=O` the figure was 65.5% (active).
Consider `Cc1cnc(C(=O)N2CCCC(N3CCN(c4ccccc4F)CC3)C2)cn1` (stereo unspecified), for which the inhibition was 1.8%.
Under `Cc1ccc(C(=O)NNc2ncnc3ccccc23)cc1` stands -48.9%; under `CC1(C)CCSC(/C=C/c2ccccc2)=N1`, 85.2% (active).
For the molecule `Cc1ccc2nc3c(cc(C(=O)NCCc4ccccc4)c(=N)n3CC3CCCO3)c(=O)n2c1` (stereo unspecified), the inhibition was 27.8%.
For `O=C(CSc1ccccc1)Nc1nnc(/C=C/c2ccccc2)s1`, the inhibition was -2.82%.
With `COc1cccc(NC(=O)c2cc(S(=O)(=O)N3CCc4ccccc43)cn2C)c1` the figure was 32%; with `COc1ccc(-c2nc(-c3ccccc3)no2)c(OC)c1`, 58.4% (active); with `CC(=O)Nc1ccc(S(=O)(=O)N(CCc2ccccc2)CC(=O)N/N=C/c2ccc(C(=O)O)cc2)cc1`, -1.72%.
Under `CC[C@H]1OC(=O)[C@H](C)[C@@H](O[C@H]2C[C@@](C)(OC)[C@@H](O)[C@H](C)O2)[C@H](C)[C@@H](O[C@@H]2O[C@H](C)C[C@H](N(C)C)[C@H]2O)[C@](C)(O)C[C@@H](C)[C@@H]2N[C@@H](COCCOC)O[C@H]([C@H]2C)[C@]1(C)O` stands -10.6%; under `CCOC(=O)c1c(-c2ccc(-c3ccccc3)cc2)csc1NC(=O)CCC(=O)O`, 9.19%.
Under `CC(C)NC(=O)CCCn1c(=S)[nH]c2cc3c(cc2c1=O)OCO3` stands -5.62%; under `C=C(C)C(=O)Nc1cccc(C(C)=O)c1`, 20.2%; under `Cc1nnc(N/N=C/C2CC=CCC2)[nH]c1=O` (stereo unspecified), 12.6%.
Take `COc1ccc(/C=C/C(=O)Nc2ccc(C34CC5CC(CC(O)(C5)C3)C4)cc2)cc1OC`: the inhibition was 59.1% (active).
Regarding `COC(=O)c1cccc(N(CC(=O)NCC2CCCO2)C(=O)CCC(=O)Nc2cc(C)on2)c1` (stereo unspecified), the inhibition is 5.29%.
Under `CC(C)Oc1ccc(CCC(=O)NNC(=S)NCc2ccccc2)cc1` stands -12.8%; under `COc1ccc(C(=O)/C=C/c2cccnc2)c(OC)c1`, 54.3% (active).
With `Cc1cc(NC(=O)CCC(=O)N(c2cccc(F)c2)C(C(=O)NC2CCCC2)c2ccncc2)no1` (stereo unspecified) the figure was -20%.
In the case of `Cc1ccc(-c2nnn(CC(=O)N(Cc3ccco3)C(C(=O)NC(C)(C)C)c3ccncc3)n2)o1` (stereo unspecified), the inhibition is -5.12%.
With `CC(NC(=O)c1cccc(S(=O)(=O)N2CCc3ccccc3C2)c1)c1ccco1` (stereo unspecified) the figure was 3.48%; with `C=CCSc1nsc(NC(=O)Nc2cccc(C(C)=O)c2)n1`, 94.3% (active).
As to `COc1cccc(CNC(=O)c2nnn(CC(=O)Nc3cc(C)ccc3C)c2N)c1`, the inhibition is 5.26%.
On to `O=C(Nc1cc(Cl)ccc1N1CCOCC1)c1ccc(N2CCCC2=O)cc1`, for which the inhibition is 12.9%.
On to `Cc1ccc(C(=O)NNC(=O)c2ccc3c(c2)OCCO3)cc1`, for which the inhibition was -59.9%.
Under `NC(=O)c1sc2nc3c(c(-c4ccccc4)c2c1N)CCC3` stands 57.3% (active); under `COc1ccc(/C=C/c2nnc(NC(=O)C(C)C)s2)cc1`, 18.7%.
Regarding `CC(C)(Oc1ccc(C2CC2(Cl)Cl)cc1)C(=O)O` (stereo unspecified), the inhibition is 26.9%.
As to `CC1CCN(CC(=O)Nc2nccs2)CC1`, the inhibition is 32.3%.
On to `Cc1c(C#N)c(NC(=O)c2ccccc2)n(Cc2ccccc2)c1C`, for which the inhibition was 29.1%.
Regarding `NNC(=O)c1nnn(-c2nonc2N)c1CN1CCCC1`, the inhibition is 4.39%.
With `Cc1nn2c(NCCN(C)C)c3c(nc2c1-c1ccccc1)CCC3` the figure was 1.13%; with `COc1ccc(-c2cc(C3CCN(c4ncccc4[N+](=O)[O-])CC3)[nH]n2)cc1`, 56.4% (active); with `O=C1CC(N2CCN(C(c3ccccc3)c3ccccc3)CC2)C(=O)N1` (stereo unspecified), 28.3%.
As for `Cc1cc(C)n2nc(C(=O)OC(C)C(=O)c3cc(C)c(C)cc3C)nc2n1` (stereo unspecified), the inhibition was 1.62%.
`COc1cccc(-c2cccc(NC(=O)C3CCN(C4CCC4)CC3)c2)c1`: the inhibition is -1.08%.
As to `COC(=O)C1CCN(C(=O)COC(=O)c2cc(S(=O)(=O)N3CCOCC3)ccc2C)CC1`, the inhibition is 1.32%.
